Results published in PubChem BioAssay (Tox21).
Records with an inconclusive call do not appear. Calls of active or inactive are those of the source. Unless noted, the call rests on the fitted dose curve; in most records, active means well fitted curve in the direction sought with a large enough effect in the repeat runs; inconclusive means weak or mixed curves; inactive means no such curve, though single readings can be large; an effect the other way counts as inactive or inconclusive.

Assays:
[1] = qHTS assay to identify small molecule agonists or antagonists of the thyroid stimulating hormone receptor (TSHR) signaling pathway - wild type cell line counter screen (AID 1259384; calls by dose curve)
Procedure, shortened: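 Wild-type HEK293 cells were plated 18 h at 37 C/5% CO2, pin-dosed with compound plus Ro20-1724 medium, held 30 min at room temperature, then given cAMP-d2 and anti-cAMP-cryptate; fluorescence was read after 1 h. Fifteen concentrations, triplicate.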

[2] = target: Thyrotropin receptor (Homo sapiens) (UniProt P16473); assay: qHTS assay to identify small molecule antagonists of the thyroid stimulating hormone receptor (TSHR) signaling pathway (AID 1259385; calls by dose curve; further: nearly all actives have a fitted effect of over 20% in size)
Thyrotropin receptor (Homo sapiens), sequence (P16473 whole entry, looked up): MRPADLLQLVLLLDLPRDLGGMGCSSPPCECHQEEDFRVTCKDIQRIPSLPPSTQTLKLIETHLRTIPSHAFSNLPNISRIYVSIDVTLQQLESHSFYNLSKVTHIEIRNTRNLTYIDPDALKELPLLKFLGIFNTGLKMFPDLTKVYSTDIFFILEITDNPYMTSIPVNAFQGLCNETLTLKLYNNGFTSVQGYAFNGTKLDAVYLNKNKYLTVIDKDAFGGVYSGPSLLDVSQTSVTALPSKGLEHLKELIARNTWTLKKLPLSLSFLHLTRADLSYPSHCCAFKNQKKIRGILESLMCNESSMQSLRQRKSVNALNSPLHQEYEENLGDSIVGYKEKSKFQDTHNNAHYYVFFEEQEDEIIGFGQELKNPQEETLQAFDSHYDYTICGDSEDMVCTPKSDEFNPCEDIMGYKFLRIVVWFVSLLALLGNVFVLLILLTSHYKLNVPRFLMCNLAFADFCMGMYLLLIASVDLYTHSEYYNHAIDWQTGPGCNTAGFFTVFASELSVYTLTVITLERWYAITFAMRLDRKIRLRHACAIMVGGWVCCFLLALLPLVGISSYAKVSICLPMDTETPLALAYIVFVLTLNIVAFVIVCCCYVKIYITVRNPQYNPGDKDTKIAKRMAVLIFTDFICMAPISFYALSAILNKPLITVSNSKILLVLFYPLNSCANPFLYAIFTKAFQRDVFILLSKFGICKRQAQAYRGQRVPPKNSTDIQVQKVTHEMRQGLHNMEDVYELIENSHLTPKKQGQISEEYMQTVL
Procedure, shortened: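 TSHR-HEK293 cells were plated and held 18 h at 37C/5% CO2, then given compound plus Ro20-1724 and stimulated with TSH at 1.5 ng/mL final. After 30 min at room temperature, cAMP was detected with cAMP-d2/anti-cAMP-cryptate (1 h) by fluorescence.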

[3] = target: Progesterone receptor (Homo sapiens) (UniProt P06401); assay: qHTS assay to identify small molecule agonists of the progesterone receptor (PR) signaling pathway (AID 1346784; calls by dose curve; further: nearly all actives have a fitted effect of over 30% in size; further: potency means the concentration at half of the fitted maximal effect)
Progesterone receptor (Homo sapiens), sequence (P06401 whole entry, looked up): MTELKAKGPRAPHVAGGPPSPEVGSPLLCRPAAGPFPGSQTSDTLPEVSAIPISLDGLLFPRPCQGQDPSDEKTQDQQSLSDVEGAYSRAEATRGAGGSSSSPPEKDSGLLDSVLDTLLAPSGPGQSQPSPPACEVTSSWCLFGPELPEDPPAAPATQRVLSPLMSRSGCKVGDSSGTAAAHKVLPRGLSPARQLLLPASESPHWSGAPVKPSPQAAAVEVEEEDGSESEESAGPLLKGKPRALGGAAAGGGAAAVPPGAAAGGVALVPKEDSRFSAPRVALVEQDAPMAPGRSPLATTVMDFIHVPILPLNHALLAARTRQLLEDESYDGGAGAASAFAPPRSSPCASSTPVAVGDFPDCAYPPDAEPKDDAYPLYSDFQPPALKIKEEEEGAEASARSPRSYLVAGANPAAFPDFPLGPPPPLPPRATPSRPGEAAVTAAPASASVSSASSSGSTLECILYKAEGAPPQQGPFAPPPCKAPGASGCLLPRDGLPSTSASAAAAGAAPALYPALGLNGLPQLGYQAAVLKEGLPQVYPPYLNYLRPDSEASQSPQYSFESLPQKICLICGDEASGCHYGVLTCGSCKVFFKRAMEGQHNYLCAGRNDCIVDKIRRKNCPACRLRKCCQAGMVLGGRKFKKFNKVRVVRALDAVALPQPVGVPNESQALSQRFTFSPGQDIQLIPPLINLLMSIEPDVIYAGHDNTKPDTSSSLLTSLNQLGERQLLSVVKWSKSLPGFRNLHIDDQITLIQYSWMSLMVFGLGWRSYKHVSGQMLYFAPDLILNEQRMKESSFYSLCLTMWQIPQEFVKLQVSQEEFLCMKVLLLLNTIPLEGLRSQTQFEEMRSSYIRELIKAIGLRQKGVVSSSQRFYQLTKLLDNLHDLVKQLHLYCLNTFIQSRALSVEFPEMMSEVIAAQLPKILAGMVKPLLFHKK
Procedure, shortened: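 Seed PR-UAS-bla HEK 293T cells (2% charcoal-stripped FBS), incubate 6 hr at 37C; add compounds in DMSO, 16 hr at 37C; add LiveBLAzer B/G substrate, 2 hr RT; read fluorescence intensity.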

[4] = target: Progesterone receptor (Homo sapiens) (UniProt P06401); assay: qHTS assay to identify small molecule antagonists of the progesterone receptor (PR) signaling pathway (AID 1346795; active means well fitted inhibition curve with a large enough effect in the signal ratio in the repeat runs, not every such curve was filed as active; the % refers to the signal ratio; further: potency means the concentration at half of the fitted maximal effect)
Procedure, shortened: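 Screening used a GripTite HEK293T line with PR-responsive UAS-beta-lactamase. Cells were challenged with compound in the presence of 1 nM R5020 final for 16 hr at 37C; B/G FRET substrate, 2 hr room temperature, fluorescence.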

[5] = qHTS assay to identify small molecule agonists of the progesterone receptor (PR) signaling pathway - cell viability counter screen (AID 1346799; calls by dose curve; further: nearly all actives have a fitted effect of over 45% in size)
Procedure, shortened: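 Using the same plates as the PR reporter screen, HEK293T PR-UAS-bla cells received compounds for 16 hr at 37C and were then lysed with CellTiter-Glo; luminescence was read 30 min later at room temperature.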

[6] = qHTS assay to identify small molecule antagonists of the TGF-beta/Smad signaling pathway - cell viability counter screen (AID 1346824); further: nearly all actives have a fitted effect of over 50% in size
Procedure, shortened: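 SBE-bla HEK 293T cells were plated overnight at 37 C, then given compounds in DMSO plus TGF-beta1 (added as 0.25 ng/mL solution) for 5 hr. After the bla read, CellTiter-Glo was added to the same wells and luminescence read after 30 min at room temperature.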

[7] = qHTS assay to identify small molecule agonists of the TGF-beta/Smad signaling pathway - cell viability counter screen (AID 1346829); further: top concentration of the series differs between compounds; nearly all actives have a fitted effect of over 45% in size
Procedure, shortened: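 After overnight seating at 37 C and 5% CO2, reporter cells got compounds for 5 hr and FRET substrate for 2 hr; cell viability then came from CellTiter-Glo luminescence.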

[8] = qHTS assay to identify small molecule antagonists of the progesterone receptor (PR) signaling pathway - cell viability counter screen (AID 1346798); further: series mostly up to about 92 µM; nearly all actives have a fitted effect of over 50% in size
Procedure, shortened: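 Measures cytotoxicity in parallel with the PR antagonist reporter read: HEK293T PR-UAS-bla cells get compound and R5020 for 16 hr, and remaining viable cells are quantified by CellTiter-Glo luminescence.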

[9] = qHTS assay to identify small molecule agonists of the estrogen receptor alpha (ER-alpha) signaling pathway in the presence of an antagonist - cell viability counter screen (AID 1259386);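 further: series mostly up to about 92 µM; cells exposed to compounds for 22 h at 37 °C before the viability read; nearly all actives have a fitted effect of over 30% in size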
Procedure, shortened: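 Read-out: CellTiter-Fluor fluorescence after 1hr reagent incubation, measured in the same wells as the luciferase readout. VM7Luc4E2 cells were exposed to 15 compound concentrations with 10.0nM ICI-182,780 for 22hr at 37C.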
On the % scale 0 is the no-effect control and ±100 the full control effect.

C/C=C(\C)C=O
inactive: outcome [1] | outcome [2] | Potency [4] | Potency [5] | outcome [6] | outcome [7]
active: Potency [3] 21.8 µM

CN(C)CCc1c[nH]c2ccc(CS(=O)(=O)N3CCCC3)cc12
inactive: outcome [1] | outcome [2] | Potency [3] | Potency [4] | outcome [8] | outcome [6] | outcome [7]

CCCCCCCCOCCC#N
inactive: outcome [1] | outcome [2] | outcome [9] | Potency [3] | outcome [8] | Potency [5] | outcome [6] | outcome [7]

CCO/C=C1\N=C(c2ccccc2)OC1=O
inactive: outcome [1] | outcome [2] | outcome [9] | Potency [3] | Potency [4] | outcome [6] | outcome [7]

N=C(N)N1CCc2ccccc2C1
inactive: cAMP activity change [1] 4.39% [at 8.39 µM] | activity change, negative = inhibition [2] 0.0098% [at 8.39 µM] | activity change, negative = cytotoxicity [9] -0.402% [at 8.39 µM] | activity change, negative = inhibition [4] 5.13% [at 8.39 µM] | activity change, negative = cytotoxicity [8] 3.01% [at 8.39 µM] | activity change, negative = cytotoxicity [5] 0.346% [at 8.39 µM] | viability change, negative = cytotoxic [6] -7.19% [at 6.97 µM] | activity change, negative = cytotoxicity [7] -4.14% [at 6.97 µM]

CC(C)OCCO
inactive: outcome [1] | outcome [2] | outcome [9] | Potency [4] | outcome [8] | outcome [6] | outcome [7]

COc1cc(NS(=O)(=O)c2ccc(N)cc2)ncn1
inactive: outcome [1] | outcome [2] | outcome [9] | Potency [3] | outcome [8] | outcome [6] | outcome [7]

C=CCn1cc[n+](C)c1
inactive: outcome [1] | outcome [2] | outcome [9] | Potency [3] | outcome [8] | outcome [6] | outcome [7]

CCc1ncc(C)[nH]1
inactive: outcome [1] | outcome [2] | outcome [9] | Potency [4] | Potency [5] | outcome [6] | outcome [7]

CC(C)OC(=O)C(C(=O)OC(C)C)=C1SC=CS1
inactive: outcome [1] | outcome [2] | outcome [9] | outcome [8] | outcome [6] | outcome [7]

O=Cc1ccccc1S(=O)(=O)O
inactive: outcome [1] | outcome [2] | outcome [9] | Potency [4] | Potency [5] | outcome [6] | outcome [7]

Clc1ccc2c(c1)Nc1ccccc1S2
active: Potency [4] 7.5 µM
inactive: outcome [1] | outcome [2] | outcome [9] | outcome [8] | Potency [5] | outcome [6] | outcome [7]

CCCCCC(=O)CC
inactive: outcome [1] | outcome [2] | outcome [9] | outcome [8] | outcome [6] | outcome [7]

Cc1ccc2ccccc2n1
inactive: outcome [1] | outcome [2] | outcome [9] | outcome [8] | Potency [5] | outcome [6] | outcome [7]

C=CCN1CCc2nc(N)sc2CC1
inactive: outcome [1] | outcome [2] | outcome [9] | outcome [6] | outcome [7]

CCC(=O)OCCOc1ccccc1
inactive: outcome [1] | outcome [2] | Potency [3] | Potency [4] | outcome [8] | Potency [5] | outcome [6] | outcome [7]

COC(=O)C(c1ccccc1Cl)N1CCc2sccc2C1 (stereo not given)
inactive: outcome [1] | outcome [2] | outcome [9] | Potency [3] | Potency [5] | outcome [6] | outcome [7]

CC(C)=CCC/C(C)=C\C#N
inactive: outcome [1] | outcome [2] | outcome [9] | Potency [3] | outcome [6] | outcome [7]

CCOc1ccccc1OCCN[C@H](C)Cc1ccc(OC)c(S(N)(=O)=O)c1
inactive: outcome [1] | outcome [2] | outcome [9] | Potency [3] | outcome [8] | outcome [6] | outcome [7]

CCCC(C)C(O)CC (stereo not given)
inactive: outcome [1] | outcome [2] | outcome [9] | Potency [3] | Potency [5] | outcome [6] | outcome [7]

CCCCCCCCCCCCCCCC/C=C/C1CC(=O)OC1=O (stereo not given)
inactive: outcome [1] | outcome [2] | outcome [9] | Potency [3] | outcome [8] | Potency [5] | outcome [6] | outcome [7]

Cc1ccccc1C#N
inactive: outcome [1] | outcome [2] | outcome [9] | Potency [3] | outcome [8] | Potency [5] | outcome [6] | outcome [7]

NC[C@H]1O[C@H](O[C@H]2[C@H](O)[C@@H](O[C@H]3O[C@H](CO)[C@@H](O)[C@H](N)[C@H]3O)[C@H](N)C[C@@H]2N)[C@H](N)[C@@H](O)[C@@H]1O
inactive: cAMP activity change [1] 2.25% [at 18.9 µM] | activity change, negative = inhibition [2] 4.59% [at 19 µM] | activity change, negative = cytotoxicity [9] 10% [at 19 µM] | activation [3] -1.56% [at 19 µM] | activity change, negative = cytotoxicity [5] 1.42% [at 19 µM] | viability change, negative = cytotoxic [6] 6.71% [at 15.8 µM] | activity change, negative = cytotoxicity [7] -5.22% [at 15.8 µM]

CCN(CC)CC(=O)Oc1ccc(NC(C)=O)cc1
inactive: outcome [1] | outcome [2] | outcome [9] | Potency [3] | outcome [8] | Potency [5] | outcome [6] | outcome [7]

c1cc2ccc3ccc4ccc5cccc6c(c1)c2c3c4c56
inactive: cAMP activity change [1] 5.35% [at 3.27 µM] | activity change, negative = inhibition [2] -1.71% [at 3.27 µM] | activity change, negative = inhibition [4] 17.5% [at 3.27 µM] | activity change, negative = cytotoxicity [8] 2.42% [at 3.27 µM] | activity change, negative = cytotoxicity [7] 8.19% [at 2.72 µM]
active: Potency [3] 0.385 µM

CC(C)(O)c1ccc(C(C)(C)O)cc1
inactive: outcome [1] | outcome [2] | Potency [3] | Potency [4] | outcome [8] | outcome [6] | outcome [7]

CC(C)(C)OC=O
inactive: outcome [1] | outcome [2] | outcome [9] | Potency [3] | Potency [5] | outcome [6] | outcome [7]
